Screening data (PubChem BioAssay)
Pf growth 96h: Primary qHTS for delayed death inhibitors of the malarial parasite plastid, 96 hour incubation; Potency, µM (top dose mostly 28.7 µM), for the others: at the top dose activity change, negative = inhibition, most hits filed as inhibitors; 320,000 compounds, 6.9% hits; P. falciparum luciferase reporter growth, 96 h; also: potency is read from the fitted curve at half-maximal effect; % is scaled to controls: 0 for no effect and ±100 for the full control effect
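P. falciparum expressing integrated firefly luciferase grown in erythrocytes (2% hematocrit, 0.05% parasitemia final) with compounds for 96 hours at 37 C, 5% CO2. Growth inhibition read as loss of luminescence after adding luciferase detection reagent.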
Sm TGR block: qHTS Assay for the Inhibitors of Schistosoma Mansoni Peroxiredoxins; purified TGR, DTNB reduction, TNB absorbance 405 nm; Potency, µM (titrated, usually from 114 µM), for the others: top-dose activity change, negative = inhibition, hits mostly inhibitors; Schistosoma mansoni thioredoxin glutathione reductase (TGR), Q962Y6; 360,000 compounds, 3% hits; AID 485364, 2010; also: potency is read from the fitted curve at half-maximal effect; % is scaled to controls: 0 for no effect and ±100 for the full control effect; nearly all actives have a fitted effect of over 60% in size
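First, TGR (20 nM dispensed) and NADPH were mixed with compound. Second, a 15 min room-temperature incubation followed. Third, further NADPH and then DTNB were added to start the reaction. Finally, TNB absorbance was monitored kinetically.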
CHX counter: Cycloheximide Counterscreen for Small Molecule Inhibitors of Shiga Toxin | cell reporter, cycloheximide protein synthesis inhibition counterscreen | max response, % | 300,000 compounds, 12% hits; in the data active = max response mostly above about 13%, no sharp cut-off; inactive = mostly below about 14%; also: read at 38.3 µM for the half of the compounds with a filed dose; 0% is about no effect
Shiga toxin inh: A qHTS for Small Molecule Inhibitors of Shiga Toxin; Vero cells, Shiga toxin protein synthesis inhibition reporter; inhibition, % at 38.7 µM; 290,000 compounds, 9.2% hits; in the data active = inhibition mostly above about 28%, no sharp cut-off; inactive = mostly below about 43%; also: 0% is about no effect
NS1 inh: qHTS Assay for Inhibitors of Influenza NS1 Protein Function; Potency, µM (series often up to 46.1 µM), without a hit: at the highest dose activity, positive = more growth; 270,000 compounds, 0.4% hits; calls by dose curve; also: potency is read from the fitted curve at half-maximal effect; actives are rising curves; nearly all actives have a fitted effect of over 50% in size
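Read-out: OD600 growth recovery of NS1-expressing budding yeast. Cells grown overnight at 30C in -URA glucose medium, washed, resuspended and diluted 1:100 in 2% galactose assay medium, pH 6.0. Same strain lacking NS1 served as positive control.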
Pf growth 48h: Primary qHTS for delayed death inhibitors of the malarial parasite plastid, 48 hour incubation | P. falciparum luciferase growth in erythrocytes, 48 h | Potency, µM (titrated, usually from 28.7 µM), for inactives: at the highest dose activity change, negative = inhibition, most hits filed as inhibitors | 310,000 compounds, 5.9% hits | AID 504832, 2011; also: potency is read from the fitted curve at half-maximal effect; % is scaled to controls: 0 for no effect and ±100 for the full control effect
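Firefly luciferase activity from engineered P. falciparum reports growth; inhibitors lower the luminescent signal. Cultures contained 2% hematocrit erythrocytes at 0.1% final parasitemia.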
Active calls of the source: *; ? = inconclusive; / = no result given; [ ] = remark or other dose. A selection: hits, their analogues and other compounds. The true share with any hit is near 21%. Unless noted, calls follow the shape of the dose curve; as a rule, active = well fitted curve in the direction sought with a large enough effect; inconclusive = small, poorly fitted or top-dose-only effect, or another doubt; inactive = no such curve, though single readings can be large; an effect the other way counts as inactive or inconclusive.

SMILES	Pf growth 96h	Sm TGR block	CHX counter	Shiga toxin inh	NS1 inh	Pf growth 48h
O=[N+]([O-])c1cc(C(F)(F)F)ccc1NCCc1c[nH]c2ccccc12	9.8%	2.8%	10.4*	53.8*	13.3%	-6.9%
COc1cc(OC)c(NC(=O)NCc2ccc3c(c2)CCN3C(=O)c2ccccc2)cc1Cl	/	9.8%	/	/	/	/
CN1/C(=C/C(=O)c2cccs2)Sc2ccccc21	-62.6%	2.9%	43.5*	47.7	-169.7%	/
CN(C(=O)CSc1nc2ccc(NC(=O)c3cccs3)cc2s1)c1ccccc1	/	-0.1%	/	/	/	/
CCCCc1ccc(NC(=O)COCC)cc1	/	10.4%	50.3*	44.4*	-4.7%	?
C=CCNC(=S)Nc1ccc(N(C)C)cc1	?	?	29.2*	24.2	6.8%	-11.4%
CCCc1nnc(NC(=O)c2cccc(OC)c2)s1	73.2%	-5.8%	61.8*	73.5*	-121.9%	128.2%
CCCCN(C)S(=O)(=O)c1ccc(NC2=NS(=O)(=O)c3ccccc32)cc1	/	8.6%	/	/	/	/
Cc1ccc(N(C(=O)Cn2nnc3ccccc32)C(C(=O)NCc2ccco2)c2cccnc2)cc1 (centres undefined)	?	-34.8%	21.2	-4.2	?	10.4µM*
COC(=O)c1ccc(NC(=S)N2CCN(Cc3ccc(Cl)cc3)CC2)cc1	11.6%	11.6%	11.0	17.7	-37.3%	-13.8%
Cc1ccc(NC(=O)c2cc(N3C(=O)C4CC=CCC4C3=O)ccc2N2CCOCC2)cc1Cl (centres undefined)	10.2%	-25.1%	-3.4	-9.3	3.4%	17.7%
O=c1c2[nH]cnc2n(-c2cccc(F)c2)c(=O)n1Cc1ccccc1	-4.3%	14.4%	5.6	-15.9	0.2%	32.6%
O=C(NCC(=O)N1CCN(c2ccccc2O)CC1)c1ccccc1	0.2%	0.0%	43.8*	77.1*	0.5%	-1.7%
Cc1ccc(-c2ccnc3c(Cl)c(C)nn23)cc1	1.9%	?	-2.8	-5.0	2.2%	3.4%
CC(=O)N1c2ccc(C)cc2C(c2ccccc2)CC1C (centres undefined)	?	-3.2%	1.8	-3.8	-24.8%	7.38µM*
Cc1ccc(NC(=O)CSc2nc3ncc(Cl)cc3[nH]2)c(C)c1	4.0%	-0.9%	-2.2	31.9	5.0%	8.9%
COc1cc(OC)c(OC)cc1/C=C/c1nc2cc3ccccc3cc2c(=O)n1-c1ccccc1Br	/	8.4%	/	/	/	/
O=C(Nc1nccs1)c1cc2sccc2n1Cc1ccc(F)cc1	-9.2%[5.75 µM]	0.3%	17.7*	27.9	5.9%	13.1µM*
COc1ccc(Cl)cc1NC(=O)CN(C)C(=O)CN1C(=O)NC2(CCCC2)C1=O	54.8%	-18.9%	/	/	/	12.0%
COc1ccc(C2=NN(C(=O)CSC3=NN4CCCC(=O)N=C4S3)C(c3cccc(OC)c3OC)C2)cc1 (centres undefined)	?	-5.3%	-2.6	2.6	/	?
COc1ccc(-c2nn(C)c3sc(C(=O)Nc4cccc(F)c4)cc23)cc1OC	/	5.9%	/	/	/	/
Cc1ccc(S(=O)(=O)Nc2cc3c(cc2C)n(C)c(=O)c(=O)n3C)c(C)c1	/	-4.4%	/	/	/	/
O=C(NC(=S)Nc1ccc(N2CCCCC2)c(Cl)c1)c1ccc2c(c1)OCCO2	?	0.0%	-4.4	-1.9	13.0%	?
COc1ccccc1-c1cc(C(=O)N2CCN(c3ccc(F)cc3)CC2)no1	8.28µM*	0.0%	0.9	35.9	-5.2%	34.7%
C[N+](C)([O-])CCC=C1c2ccccc2CCc2ccccc21	/	/	/	/	-10.8%	/
SMILES	Pf growth 96h	Sm TGR block	CHX counter	Shiga toxin inh	NS1 inh	Pf growth 48h
CCOc1cc(-c2ccc3c(c2)OCO3)cc(=O)c2c(C)oc(C)c12	26.3%	35.5µM*	-3.0	-4.9	3.3%	?
CCCCN1C(=O)CN(CCc2ccccc2)C(=O)C1c1ccc(OC)cc1 (centres undefined)	5.22µM*	-1.7%	-2.2	-22.8	-0.7%	?
FC(F)(F)c1ccc(C2NCCc3sccc32)cc1 (centres undefined)	-13.8%	/	45.3*	34.3	7.3%	1.4%
COCCOc1ccc(C(F)(F)F)cc1NC(=O)COC(=O)Cc1c[nH]c2ccccc12	-27.0%	-21.5%	/	/	/	?
COC(=O)C(Cc1ccc(OC(=O)c2ccc(Cl)cc2)cc1)N1Cc2ccccc2C1=O (centres undefined)	169.8%	17.0%	44.1*	126.4*	-22.0%	79.4%
CC(=O)c1ccc(S(=O)(=O)Nc2ccc(C(=O)NCCCn3ccnc3)cc2)cc1	?	-34.8%	/	/	/	?
COCCn1nnnc1C(c1ccc(OC)c(OC)c1)N1CCN(c2nc3ccccc3s2)CC1 (centres undefined)	2.94µM*	-14.7%	-1.8	-18.6	-12.3%	13.1µM*
CC1CCc2c(sc(NC(=O)c3ccc(Cn4cc([N+](=O)[O-])cn4)o3)c2C#N)C1 (centres undefined)	0.0%	0.0%	1.9	-17.2	5.1%	33.0%
CCCC(=O)Nc1ccc(Cl)c(NC(=O)CC)c1	-24.0%	-0.9%	-2.7	29.9	-7.4%	15.5%
CC(=O)N[C@@H](Cc1ccc(O)cc1)C(=O)O	?	/	-3.5	-16.2	/	-20.2%
Fc1ccc(CNCc2ccco2)cc1	26.6%	?	10.8	33.9	1.7%	1.7%[0.00184 µM]
COCc1cc(C)nc2sc3c(c12)NC(c1ccccc1C(=O)O)N(c1ccc(OC)cc1)C3=O (centres undefined)	/	-1.4%	/	/	/	/
Cc1ccc(C(=O)O)cc1-n1c(C)cc(C=O)c1C	19.9%	-1.0%[57.1 µM]	-2.6	-15.5	3.8%	18.3%
O=C(Nc1ccc(C(F)(F)F)cc1Cl)c1ccc(Cn2cc(Br)cn2)o1	?	44.7µM*	0.9	21.7	-84.2%	6.5%
N/C(=N\OC(=O)CCCc1ccccc1)c1ccccc1Cl	32.8%	0.3%	32.7*	48.1	-30.8%	12.5%
CC(=O)c1cc(F)ccc1OCC(=O)N1CCN(c2ccc(F)cc2)CC1	-24.6%	-4.3%	-3.3	-5.2	-2.0%	4.15µM*
CC(C)OC(=O)CC(=O)CSc1nc2c(cc1C#N)CCCCC2	79.8%	-5.5%	52.3*	72.0*	-12.9%	48.6%
Cc1cccc(NC(=O)Nc2ccc3c(c2)CCC3)c1	-6.8%	1.5%	55.6*	97.2*	1.6%	-23.9%
Cc1ccc(CN2CCCn3nc(C(=O)NC(C)C)cc3C2=O)cc1	/	2.5%	/	/	/	/
